Results filed as inconclusive are left out. Activity calls are given as the source filed them. Calls come from the whole dose curve; as a rule, active = well fitted inhibition curve with a large enough effect; inconclusive = small, poorly fitted or top-dose-only effect, or effect the other way, or another doubt; inactive = no such curve, though single readings can be large or run the other way.
Experiment: Confirmation Concentration-Response Assay for lipid storage modulators; note: nearly all actives have a fitted effect of over 80% in size
Outline: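 Cells at 5,000/well received compound as a titration plus oleic acid (added as 400 uM solution) and were incubated 18–24 h at 24 °C. BODIPY 493/503 lipid signal and CellTracker Red cell count were read by 488-nm laser-scanning cytometry. Activity was normalised to 20 uM Triacsin C.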
Potency is the fitted concentration of half-maximal effect.

Row | SMILES | Potency
1 | OCCNc1c2ccccc2nc2c(F)c(F)c(F)c(F)c12 | 8.65 µM (active)
2 | c1ccc2c(c1)OCC(CNc1ncnc3sccc13)O2 (stereo unspecified) | 0.996 µM (active)
3 | COc1ccc(CCNC(=O)CSc2nc3[nH]ncc3c(=O)n2-c2ccc(Cl)cc2Cl)cc1OC | inactive
4 | CCOc1ccc(CCNC(=O)COC(=O)c2c(C)nn(-c3ccccc3)c2C)cc1OCC | 1.58 µM (active)
5 | COc1ccc(CCNC(=O)CSc2nnc(-c3ccccc3)c3ccccc23)cc1OC | 4.45 µM (active)
6 | Cc1ccc(C(=O)NC2CCCc3c2cnn3-c2ccc(F)cc2F)cn1 (stereo unspecified) | 3.97 µM (active)
7 | Cc1ccc(C(NC(=O)C2CCCCC2)c2c(O)ccc3ccccc23)cc1 (stereo unspecified) | 17.7 µM (active)
8 | COc1ccc(CCNC(=O)CCc2ccc(S(=O)(=O)NC(C)C)cc2)cc1OC | inactive
9 | COc1ccc(CCn2ccc(O)c(Cc3ccc(Cl)cc3)c2=O)cc1OC | 0.315 µM (active)
10 | CCOc1ccc(CCNC(=O)CN2C(=O)NC3(CCCCC3C)C2=O)cc1OCC (stereo unspecified) | inactive
11 | COc1ccccc1C(=O)O[C@H]1[C@H](Cc2ccccc2)NS(=O)(=O)[C@H]2C[C@@H]3C=C[C@]12O3 | 8.88 µM (active)
12 | COc1ccc(CCNC(=O)[C@H](C)N2C(=O)N3CCc4c([nH]c5ccccc45)[C@@]3(C)C2=O)cc1OC | 0.56 µM (active)
13 | COc1ccc(CCNC(=O)c2ccc(N(C)S(=O)(=O)c3ccc(C)cc3)cc2)cc1OC | 14.1 µM (active)
14 | COc1ccc(CCNC(=O)Cn2nnc(-c3ccc(N(C)C)cc3)n2)cc1OC | 0.705 µM (active)
15 | COc1ccc(CCNC(=O)CCCCCNc2nc(=S)[nH]c3ccccc23)cc1OC | 2.5 µM (active)
16 | COc1ccc(CCNC(=O)CSc2ccc3ccccc3c2)cc1OC | 1.41 µM (active)
